This is a sample that favours compounds with a hit; in the whole collection about 4.9% have one here.
HSF1 inhib: HSF1 inhibition. AID 2098. 300,000 tested, 0.77% active. activity change, negative = inhibition, % at 7.5 µM (by protocol). NIH3T3-HGL HSE-luciferase, MG132-induced, luminescence 8 h; hits give low values;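 active = more than half of replicate wells show activity change below -50%, luminescence cut by over half; inconclusive = some wells, but at most half, below -50%; inactive = no replicate well below -50%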;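 note: luciferase reports HSF-1 transcriptional activity via heat shock element; 0% = median of DMSO wells and -100% = zero luminescence signal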
Platelet DG rel: modulates dense granule release in human platelets | human platelet-rich plasma, SFLLRN dense granule ATP release, luminescence | inhibition, %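 (compounds screened at 7.5 µM in platelet-rich plasma)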 | 300,000 tested, 0.22% active | AID 1663;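 active = mean replicate score, as percent of positive control, at or above 50; inconclusive = mean below 50 but at least one replicate at or above 50; inactive = mean and every replicate below 50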
dFosB act: enhances mouse delta FosB homodimer DNA binding. P13346. purified delta FosB, TAMRA-CDK5 oligo fluorescence polarization; percent of positive-control signal above neutral wells. activation, % at 25 µM. 340,000 tested, 0.99% active. AID 493131;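 active = mean activation above about 17%, with every replicate also reaching it, limit read from the data, passing the limit was not always enough; inconclusive = only one of the two conditions met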
Target sequence (P13346 whole entry, looked up): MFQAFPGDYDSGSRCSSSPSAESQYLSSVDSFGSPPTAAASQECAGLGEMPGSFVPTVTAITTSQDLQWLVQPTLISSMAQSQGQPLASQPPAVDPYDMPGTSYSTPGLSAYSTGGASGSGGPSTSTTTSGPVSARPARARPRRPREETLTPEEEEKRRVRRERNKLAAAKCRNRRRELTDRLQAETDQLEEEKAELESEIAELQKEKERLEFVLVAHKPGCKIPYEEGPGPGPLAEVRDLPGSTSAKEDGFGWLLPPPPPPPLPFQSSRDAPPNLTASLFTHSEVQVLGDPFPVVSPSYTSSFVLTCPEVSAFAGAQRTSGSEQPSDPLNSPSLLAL
HSF-1 act: increases HSF-1 driven luciferase reporter signal | 300,000 tested, 1.7% active | NIH3T3-HGL HSF-1 luciferase reporter, MG132, 8 h; 100% = twice DMSO control signal | activation, % at 9 µM | AID 504408;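 active = mean replicate activation of at least 50% with a set share of replicates each reaching 50%; inconclusive = only one of those two conditions met; inactive = mean below 50% and too few replicates reaching it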;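 note: 0% = median of the neutral control wells and 100% = twice that signal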
MPTP block: permeability transition pore inhibition; inhibition, % at 10 µM; AID 602449; 360,000 tested, 1.4% active; isolated mouse mitochondria, Ca2+ swelling absorbance, 30 min;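 active = inhibition of 50% or more, scaled per plate between neutral and stimulator controls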;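 note: 0% = DMSO wells given calcium and 100% = 1 mM EGTA wells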
HSP90 inh: inhibitors of HSP90 luciferase refolding in rabbit reticulocyte lysate; 290,000 tested, 0.91% active; luciferase refolding luminescence, 3 h; inhibition, % at 5.6 µM;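 active = inhibition above the screen-wide mean plus 3 SD, computed separately per campaign, cut at about 16% in these data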;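 note: 0% = DMSO wells and 100% = 60 µM geldanamycin wells; inhibitors lower the luminescence because luciferase stays unfolded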
Rh123 counter: Rhodamine 123 counter-screen of mitochondrial pore hits; 5,000 tested, 78% active; isolated mitochondria, membrane potential, Rhodamine 123 fluorescence; shares compounds with MPTP block; inhibition, % at 10 µM; in the data active = inhibition above about 22%;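 note: 0% = DMSO vehicle and 100% = positive control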
MPTP swell DR: dose response confirmation of mitochondrial permeability transition pore inhibitors; IC50, µM; isolated mitochondria swelling, absorbance; shares compounds with MPTP block; 780 tested, 58% active; in the data active = IC50 below about 20 µM
MPTP cs DR: MPTP inhibitor counter-screen activity, dose response; isolated mitochondria counterscreen, fluorescence read-out; shares compounds with MPTP block; 780 tested, 49% active; IC50, µM; in the data active = IC50 below about 80 µM
* marks the source's active call; other numbers are inactive results; i = inactive; ? = inconclusive; · = no result given.

SMILES	HSF1 inhib	Platelet DG rel	dFosB act	HSF-1 act	MPTP block	HSP90 inh	Rh123 counter	others
COc1ccccc1OCCSc1nc2ccc([N+](=O)[O-])cc2s1	4	7	-3	4	76*	-2	87*
O=C(CSc1nc(-c2ccco2)cc(C(F)(F)F)n1)Nc1ccc(C(=O)N2CCCCC2)cc1	11	-19	-15	9	54*	5	92*
O=C(O)c1ccc(CN(c2ccccc2)S(=O)(=O)c2ccccc2)cc1	-10	-8	1	-18	0	0	·
CN(CC(=O)Nc1cccc(F)c1)C(=O)CN1C(=O)C2CCCCC2C1=O (stereo unspecified)	·	·	3	·	-1	·	·
CC(C)(C)c1ccc(C(=O)C2CCCN(C(=O)c3ccccn3)C2)cc1 (stereo unspecified)	-2	-10	-5	8	70*	3	93*
CC(CNC(=O)COc1ccccc1)OC(=O)Nc1ccc(Cl)c(Cl)c1 (stereo unspecified)	20	-3	-3	29	89*	-1	88*
CCC(C)C(=O)Nc1nnc(SCC(=O)Nc2ccc(F)cc2)s1 (stereo unspecified)	-6	10	-3	1	0	0	·
Cc1ccc([C@@H]2CC(=O)[C@@H]3CN(S(=O)(=O)c4ccccc4C)[C@H](c4ccc(Cl)cc4)C[C@@H]3N2S(=O)(=O)c2ccc(C)cc2)cc1	·	·	·	·	58*	·	77*
Cc1cc(C(=O)CSc2nc3ccc(Cl)cc3[nH]2)c(C)n1Cc1ccco1	6	-1	-3	5	51*	·	53*
CCN(CC)C(=O)[C@H]1CC(CC(=O)NCCN2CCOCC2)C(=O)N2CCc3c([nH]c4ccccc34)[C@]12C (stereo partly specified)	·	·	4	·	-2	·	·
CC1=C(C(=O)N(C(C)C)C(C)C)CC(CC(=O)NCc2cccc3ccccc23)C(=O)N1Cc1ccccc1 (stereo unspecified)	·	·	·	·	0	·	·
CN(CC1COc2ccccc2O1)C(=O)CSc1ncccn1 (stereo unspecified)	·	·	-1	·	0	·	·
O=C(CN1c2ccccc2Sc2ccccc21)NNC(=O)Nc1ccc(Cl)c(Cl)c1	-1	2	-2	11	52*	3	22*
COc1ccc2[nH]c3c(NCCC4=CCCCC4)ncnc3c2c1	-13	-5	-13	4	94*	-1	93*
Cc1ccccc1NS(=O)(=O)c1ccc2c(c1)CCC(=O)N2	·	·	·	·	-1	·	·
Cc1ccc(OCCCCNC2CCCC(C)C2C)c(C)c1 (stereo unspecified)	2	2	6	-1	60*	-1	-1
OC(c1ccc(F)cc1)c1nc(-c2cnc3ccccc3c2)cs1 (stereo unspecified)	·	·	·	·	0	·	·
N#CC1=C(N)SC(N)=C(C#N)C1c1cccc(Oc2ccccc2)c1	10	-6	-7	17	89*	2	70*
Cc1ccc(NC(=O)NNS(=O)(=O)c2ccc(Br)cc2)cc1	4	10	-8	-12	-2	1	·
COc1cc(NC2c3ccccc3C(=O)N2Cc2ccccc2)cc(OC)c1OC (stereo unspecified)	5	-6	-7	4	1	3	·
Cc1ccc2nc(-c3ccccc3)nn2c1	·	·	-11	·	0	·	·
Cc1nn(C(C)C(=O)NNC(=S)Nc2ccc(Cl)cc2)c(C)c1[N+](=O)[O-] (stereo unspecified)	1	5	-8	3	51*	1	60*
CS(=O)(=O)c1ccc2nc(NC(=O)Nc3ccc(Cl)cc3)sc2c1	8	0	3	7	95*	-3	78*
O=C(N/N=C/c1ccc[nH]1)c1cc2ccccc2cc1O	-4	-6	0	4	0	8	·
O=C1c2cccc(OCC(=O)N3CCCc4ccccc43)c2CCN1Cc1cccnc1	0	19	-2	0	82*	2	34*
SMILES	HSF1 inhib	Platelet DG rel	dFosB act	HSF-1 act	MPTP block	HSP90 inh	Rh123 counter	others
O=C1CSC(c2ccccn2)N1c1ccc(C(F)(F)F)cc1 (stereo unspecified)	1	-10	-5	7	1	-4	·
CC(C)CCNC(=S)Nc1ccc(Br)cc1	20	-10	-4	25	100*	-4	88*
CCOc1ccc(CCNC(=O)c2cn(C)c3ccc(S(=O)(=O)N4CCOCC4)cc3c2=O)cc1OCC	1	8	-23	2	-1	3	·
CCCN(c1ccc(OCC)cc1)c1ncnc2nc[nH]c12	-14	13	-4	-15	-1	-4	·
CC(=O)Nc1ccc(S(=O)(=O)NCCC(=O)OCc2ccccc2F)cc1	·	·	-21	·	-3	·	·
C=CC[C@]12CCc3sccc3C1N(c1ccc(C(=O)OCC)cc1)C2=O (stereo partly specified)	·	·	-6	·	2	·	·
Cc1cc(C(=O)Nn2c(-c3ccc(Br)cc3)nc3ccccc3c2=O)ccc1[N+](=O)[O-]	6	3	-10	15	67*	1	87*
O=C(Nc1ccc(Cl)c(Cl)c1)C1CC(=O)N(c2ccc(Br)cc2)C1 (stereo unspecified)	-7	15	-5	1	63*	0	87*
C=CCc1cccc(CNc2nc3ccccc3n2C)c1O	13	2	-6	40	1	-2	·
COc1ccc(C(=O)N(C)CC2CCN(CCc3cccc(C(F)(F)F)c3)CC2)cc1C	0	-1	-16	4	53*	1	-3	MPTP swell DR=12*;MPTP cs DR=42*
O=C(Nc1cccc(Cl)c1)Nc1ccc(Br)cc1F	6	-3	3	21	75*	1	82*
CC(OCC(O)CNCC1COc2ccccc2O1)c1ccc(Cl)cc1 (stereo unspecified)	4	6	-5	-5	86*	-2	-6	MPTP swell DR=15*;MPTP cs DR=58*
Cc1ccc(C(NC(=O)C2CCCCC2)c2c(O)ccc3ccccc23)cc1 (stereo unspecified)	1	-5	-6	38	99*	-4	80*
FC(F)Sc1ccc(NC(=S)NC(c2ccccc2)c2ccccc2)cc1	1	-7	2	-6	98*	4	63*
COc1ccc2c(c1)[nH]c1c(N3CCN(Cc4ccc5c(c4)OCO5)CC3)ncnc12	5	-1	15	5	88*	-3	91*
C/C(=N\NC(=O)c1cccc2ccccc12)c1cccs1	8	4	3	23	0	1	·
Fc1ccccc1NC(=S)NCc1ccc(Cl)cc1	15	-1	-10	30	21	0	·
COc1ccc(C2=CC(=O)N(Nc3ccccc3)C2=O)cc1	47	11	·	72*	61*	7	-8
Cn1c(-c2ccc(Br)o2)nc2cc(Br)ccc21	·	·	0	·	64*	5	-8	MPTP swell DR=i;MPTP cs DR=>80
CCC1Sc2ccc(S(=O)(=O)Nc3ccc(OC)c(OC)c3)cc2NC1=O (stereo unspecified)	1	14	-12	-2	95*	-6	87*
COCCCNC(=S)NNC(=O)c1csc2ccccc12	-1	9	-9	0	-2	-1	·
CCCc1cc(=O)oc2cc(C)cc(OC(C)C(=O)NCCCn3ccnc3)c12 (stereo unspecified)	-1	3	-7	10	0	-3	·
